{"source": "the supplement of paper PMC4954754", "note": "± gives the uncertainty stated by the source.", "data": [{"tested_on": "HEK293T-Rex XBP1-RLuc", "assay": "XBP1-RLuc splicing reporter activation, triplicate, relative to 500 nM thapsigargin (% of thapsigargin); higher = stronger IRE1/XBP1s reporter activation", "settings": "6.8 µM; 18 h; screen: confirmation", "method": "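HEK293T-Rex cells stably expressing the ERSE-firefly luciferase (BiP promoter, ATF6-preferring) or XBP1-splicing Renilla luciferase (IRE1/XBP1s) reporter, 1536-well plates, compound at 6.8 µM for 18 hr at 37 °C; luminescence read […] and expressed as % activation = 100*(compound - median DMSO)/(median 500 nM thapsigargin - median DMSO). Primary screen was single-pass; confirmation screen in triplicate (mean ± SD).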", "values": [{"smiles": "NC(=O)c1c(NC(=O)c2cccc3ccccc23)sc2c1CCC2", "XBP1-RLuc splicing reporter activation": "9.06 ± 0.86"}, {"smiles": "Cc1ccc(O)c(NC(=O)CN(C)S(=O)(=O)c2ccc(Cl)cc2)c1", "XBP1-RLuc splicing reporter activation": "15.1 ± 3.3"}, {"smiles": "Cc1ccc(C)c(/C=N/Nc2nncc3ccccc23)c1", "XBP1-RLuc splicing reporter activation": "5.57 ± 0.69"}, {"smiles": "O=C(/C=C/c1ccccc1)Nc1ccc(Cl)cn1", "XBP1-RLuc splicing reporter activation": "1.96 ± 0.26"}, {"smiles": "O=C(COC(=O)c1cc(O)c(O)c(O)c1)Nc1ccc(Br)cc1F", "XBP1-RLuc splicing reporter activation": "20.18 ± 0.15"}, {"smiles": "Nc1nc(Nc2ccccc2)cc(-c2ccccc2)n1", "XBP1-RLuc splicing reporter activation": "1.44 ± 0.87"}, {"smiles": "N#Cc1c(NC(=O)c2cccc(F)c2)sc2c1CCC2", "XBP1-RLuc splicing reporter activation": "2 ± 0.56"}, {"smiles": "COC(=O)c1c(NC(=O)CCl)sc(C(=O)Nc2cccc([N+](=O)[O-])c2)c1C", "XBP1-RLuc splicing reporter activation": "12.1 ± 0.46"}, {"smiles": "O=C(Nc1ccccc1O)c1cc2ccccc2o1", "XBP1-RLuc splicing reporter activation": "7.88 ± 0.66"}, {"smiles": "COc1ccc(C2C=C3Oc4ccccc4N=C3NN2)cc1", "note": "(stereo not given)", "XBP1-RLuc splicing reporter activation": "4.19 ± 0.13"}, {"smiles": "Nc1ccccc1NC(=O)c1ccc(C(=O)Nc2ccccc2N)cc1", "XBP1-RLuc splicing reporter activation": "4.04 ± 0.55"}, {"smiles": "COc1cccc(/C=N/NC(=O)c2ccc(NC(=O)c3ccc(C)cc3)cc2)c1O", "XBP1-RLuc splicing reporter activation": "86.3 ± 12"}, {"smiles": "Cc1ccc(O)c(-c2cc(-c3cccs3)[nH]n2)c1", "XBP1-RLuc splicing reporter activation": "7.79 ± 0.86"}, {"smiles": "Cc1cc(C)nc(/N=C(\\N)Nc2ccc(OCCC(C)C)cc2)n1", "XBP1-RLuc splicing reporter activation": "101 ± 1.1"}, {"smiles": "COc1ccc(-n2nnnc2SCC(N)=O)c(OC)c1", "XBP1-RLuc splicing reporter activation": "13.9 ± 1.2"}, {"smiles": "Cc1cccc2c1[nH]c1nc(N/N=C\\c3c[nH]c4ccccc34)nnc12", "XBP1-RLuc splicing reporter activation": "21.8 ± 1.6"}, {"smiles": "COc1ccc(/C=C/c2nc3cc([N+](=O)[O-])ccc3s2)cc1O", "XBP1-RLuc splicing reporter activation": "4.47 ± 0.66"}, {"smiles": "O=C1c2cc(O)ccc2-c2ccc(O)cc21", "XBP1-RLuc splicing reporter activation": "17.8 ± 0.69"}, {"smiles": "Oc1cccc(Nc2nc(-c3ccc(O)c(O)c3)cs2)c1", "XBP1-RLuc splicing reporter activation": "17.5 ± 0.67"}, {"smiles": "Cc1nc(-c2coc3c(O)c(O)ccc3c2=O)cs1", "XBP1-RLuc splicing reporter activation": "7.82 ± 0.28"}]}]}
